NADH enzymes = inhibition of NAD/NADH coupling enzymes, library profiling; 0.02% of 65,000 active; coupled PK/LDH NADH assays, four targets; IC50, µM (doses to about 10 µM), for inactives: at the top dose inhibition;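 active means single-dose screening hits from any of four coupled enzyme assays that gave an IC50 when retested across doses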;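 further: the DPM-DC format reads NADH fluorescence rather than 340 nm absorbance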
MK inhibit = inhibitors of Streptococcus pneumoniae mevalonate kinase; inhibition, % at 10 µM; 0.48% of 65,000 active; purified MK, PK/LDH-coupled NADH absorbance 340 nm;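 active means ranked among the strongest by inhibition in the single 10 µM screen, a fixed top-ranked set picked for dose follow-up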
DPM-DC inhibit = blocks S. pneumoniae diphosphomevalonate decarboxylase | purified DPM-DC, PK/LDH coupled NADH fluorescence | calls only at 10 µM | 0.49% of 65,000 active | AID 556;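 active means the 320 compounds with the highest percent inhibition in the single-dose primary screen, excluding strongly autofluorescent ones, cut at about 32% in these data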;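 further: kinetic rate of NADH fluorescence loss reporting ADP formed by the decarboxylase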
Spn PMK inh = S. pneumoniae PMK inhibition | purified PMK, PK/LDH-coupled NADH absorbance 340 nm | inhibition, % at 10 µM | 0.49% of 65,000 active | AID 539;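 active means top-ranked compounds by inhibition in the single 10 µM screen, taking a fixed number of the strongest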;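 further: 0% = full reaction with DMSO carrier and 100% = background rate without enzyme reaction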
A340 absorber = compound absorbs light at 340 nm. compound absorbance at 340 nm, fold over control. fold change at 10 µM. 65,000 tested, under 10 active;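 active means at 10 µM dose, initial 340 nm absorbance at least 2 fold that of control wells; inactive means change under 2 fold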;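 further: initial absorbance extrapolated from kinetic A340 decline of NADH oxidation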
Autofluor 339 = intrinsic fluorescence of library compounds, ex339/em460 – biochemical, MLSMR library, data from DPM-DC assay, artefact control, profiling panel; compound autofluorescence, ex339/em460 nm, NADH buffer; active compounds read high; 1 = no-compound wells, NADH background; fluorescence fold increase at 10 µM; 5.5% of 65,000 active;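 active means at 10 µM, mean starting fluorescence two-fold or more over control wells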;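 further: signal is the first read of a kinetic run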
* marks the source's active call; other numbers are inactive results; i = inactive; nt = no result given; + = active, no number. Only some compounds are listed: those with a hit (about 6.8% of all), similar ones and a draw of the others.

SMILES | NADH enzymes | MK inhibit | DPM-DC inhibit | Spn PMK inh | A340 absorber | Autofluor 339
Cc1cc(C)c2nc(-c3ccccn3)cc(C(=O)Nc3cc(C)on3)c2c1 | 13.0% | 4.0 | i | 7.0 | 1.1 | 3.15*
CCOC(=O)c1cc(C(=O)OCC)c2cc(Br)ccc2n1 | 9.0% | 14.0 | i | 5.0 | 1.04 | 1.08
COc1ccc(N(Cc2cc3cc(OC)ccc3[nH]c2=O)C(=O)C2CCCO2)cc1 (stereo not given) | 10.0% | 8.0 | i | 0.0 | 1.09 | 2.88*
CC(=O)c1cccc(NC(=O)c2cc3nc(C)cc(C)n3n2)c1 | 10.0% | 5.0 | i | 7.0 | 1.02 | 2.45*
c1ccc(-c2cnc(-c3cccnc3)o2)cc1 | 6.0% | 3.0 | nt | 8.0 | 1.1 | 2.09*
CCN(CC)S(=O)(=O)c1ccc2[nH]cc(C(=O)NCCC3=CCCCC3)c(=O)c2c1 | 5.0% | 0.0 | i | 16.0 | 0.99 | 1.31
N#CCSc1nc2c(c(C3CC=CCC3)c1C#N)CCC2 (stereo not given) | 2.0% | 9.0 | i | 5.0 | 0.98 | 1.04
CCOC(=O)CN(C(=O)CSc1nnc(CNc2ccc(C)cc2C)o1)c1ccccc1 | 3.0% | 6.0 | i | 3.0 | 0.94 | 1.1
CC(OC(=O)c1cccs1)C(=O)NCC1CCCO1 (stereo not given) | 9.0% | 0.0 | i | 25.0* | 0.99 | 0.99
Cc1ccc(C)c(Cn2c(CN(C)Cc3ccccc3)nc3c2c(=O)n(C)c(=O)n3C)c1 | 3.0% | 0.0 | i | 9.0 | 1.02 | 1.12
CCOC(=O)CC1C(=O)NCCN1C(=O)c1cc2c(=O)n3cccc(C)c3nc2s1 (stereo not given) | 10.0% | 4.0 | nt | 15.0 | 1.13 | 2.14*
COc1cc2c(OC)cccc2cc1C(=O)O | 2.0% | 8.0 | nt | 0.0 | 1 | 2.92*
COC(=O)c1cc(COc2ccc3ccc(=O)oc3c2)c(C)o1 | 5.0% | 10.0 | nt | 0.0 | 1.08 | 2.11*
CCc1cc2c(=O)c(-c3nc4ccccc4[nH]3)coc2cc1OC(=O)N1CCOCC1 | 5.0% | 0.0 | + | 6.0 | 1.03 | 1.34
c1ccc(-c2cc3c(ccc4nonc43)nn2)cc1 | 0.0% | 0.0 | i | 0.0 | 1.07 | 1.09
CC(C)n1c(SCC(=O)N2CCCc3ccccc32)nc2c1c(=O)n(C)c(=O)n2C | 5.0% | 3.0 | i | 13.0 | 0.96 | 1.08
O=C(OCC#CCSc1nnc(-c2cccc3ccccc23)o1)c1cccs1 | 4.0% | 8.0 | i | 3.0 | 1.09 | 2.2*
CCCN(C(=O)c1ccccc1N)c1c(C)n(C)n(-c2ccccc2)c1=O | 10.0% | 2.0 | i | 29.0* | 1.03 | 1.12
COc1ccccc1-c1c(C)nn2c(C)cc(C)nc12 | 5.0% | 9.0 | i | 7.0 | 1.02 | 1.09
O=C(O)c1cc(-c2ccco2)nc2ccccc12 | 8.0% | 13.0 | nt | 3.0 | 1.22 | 3.69*
O=C(CSc1nc(-c2ccc(F)cc2)cs1)N1CCN(C(=O)c2ccco2)CC1 | 9.0% | 3.0 | i | 19.0 | 1.03 | 1.04
CCn1cc(C(=O)Nc2ccc(-n3cnnn3)c(OC)c2)c(=O)c2ccc(C)nc21 | 5.0% | 7.0 | i | 9.0 | 1.06 | 1.11
COC(=O)C1=CN(C(C)C)C=C(C(=O)OC)C1c1cccc(OC)c1 | 4.0% | 4.0 | nt | 4.0 | 1.08 | 2.22*
Cc1ccc2[nH]c(=S)cc(C)c2c1 | 7.0% | 7.0 | i | 15.0 | 0.98 | 1.12
COC(=O)c1cc(COc2ccc3oc(C)c(C(=O)OC)c3c2)c(C)o1 | 4.0% | 3.0 | i | 9.0 | 1.03 | 1.05
SMILES | NADH enzymes | MK inhibit | DPM-DC inhibit | Spn PMK inh | A340 absorber | Autofluor 339
CCN(CC)c1ccc2cc(-c3nc4ccccc4[nH]3)c(=O)oc2c1 | 8.0% | 37.0 | i | i | 0.8 | 1.09
COc1ccc(CCn2c(=N)c(C#N)cc3c(=O)n4ccccc4nc32)cc1 | 4.0% | 10.0 | i | 1.0 | 1 | 1.34
Nc1c(S(=O)(=O)c2ccccc2)c2nc3ccccc3nc2n1/N=C/c1cccc(O)c1 | 7.0% | 10.0 | nt | 4.0 | 1.1 | 3.72*
COc1ccc2[nH]c(=O)c(CN(Cc3nnnn3Cc3ccc(F)cc3)CC3CCCO3)cc2c1 (stereo not given) | 12.0% | 15.0 | i | 12.0 | 1.04 | 2*
CCCC(=O)N(Cc1cc2cc(C)ccc2[nH]c1=O)c1ccccc1OC | 2.0% | 3.0 | i | 3.0 | 1.08 | 1.29
COC(=O)c1cc2c(ccn2-c2ccc(F)cc2)n1CC(=O)N1CCN(C(=O)c2ccco2)CC1 | 5.0% | 9.0 | nt | 0.0 | 1.05 | 3.51*
N#CCCN(C1CCCCC1)S(=O)(=O)CCOc1ccccc1 | 7.0% | 12.0 | i | 8.0 | 1.04 | 1.08
Cc1ccc2occ(C(c3nnnn3Cc3ccccc3)N3CCOCC3)c(=O)c2c1 (stereo not given) | 5.0% | 6.0 | i | 10.0 | 1 | 1.12

Screening results (PubChem)
